{"source": "PubChem BioAssay (EPA / NIEHS)", "note": "“And” between values parts separate entries of the source, which are not always exact repeats. Equal values may be shown once. Some structures have more than one record in an assay (separate samples or runs), and their calls can disagree. The source made the active and inactive calls. How the source made its calls: active means hit-call score of the fitted dose curve at least 0.9, where 1 is the maximum; inactive means score below 0.9.", "data": [{"assay": "ATG_MRE_CIS: Attagene CIS-FACTORIAL HepG2 Assay for human Metal Responsive Element (MRE) (AID 2282954)", "settings": "HepG2 MRE cis-reporter transcription, Attagene multiplex; actives raise or lower the signal", "method": "ATG_CIS is a cell-based, multiplexed-readout assay that uses HepG2, a human liver cell line, with measurements taken at 24 hours after chemical dosing in a 24-well plate.ATG_MRE_CIS is one of 52 assay component(s) measured or calculated from the ATG_CIS assay. It is designed to make measurements of mRNA induction, a form of inducible reporter, as detected with fluorescence intensity signals by Reverse transcription polymerase chain reaction (RT-PCR) and Capillary electrophoresis technology.Data from the assay component ATG_MRE_CIS was analyzed into 1 assay endpoint. This assay endpoint, ATG_MRE_CIS, was analyzed with bidirectional fitting relative to DMSO as the negative control and baseline of activity. Using a type of inducible reporter, measures of mRNA for gain or loss-of-signal activity can be used to understand the reporter gene at the transcription factor-level as they relate to the gene MTF1. Furthermore, this assay endpoint can be referred to as a primary readout, because this assay has produced multiple assay endpoints where this one serves a reporter gene function. To generalize the intended target to other relatable targets, this assay endpoint is annotated to the dna binding intended target family, where the subfamily is zinc finger.\nHuman liver HepG2 cells are transiently transfected with multiple reporter transcription units (MRTUs) in 6-well plates using FuGene 6 reagent (Roche; 3 ml FuGene/1 mg DNA). The MRTU constructs are regulated by a cis-regulating element (promoter). […] A major difference between the CIS and TRANS system is that in CIS activities of endogenous TFs are measured, whereas the TRANS assay evaluates changes in activities of exogenous, chimeric NR-Gal4 proteins. […] At the end of 24 hour incubation, total RNA was isolated using TriZol reagent (Invitrogen). The isolated RNA is then reverse-transcribed using oligo(dT) primer and Mo-MLV reverse transcriptase (Invitrogen) with DNAse I (Ambion) treatment for 30 min. The one-tenth of the produced cDNA was amplified by PCR using Taq DNA polymerase (Invitrogen) and two reporter sequence-specific primers. The PCR products were fluorescently labeled by primer extension with 6-arboxyfluorescein (6-FAM) 5'-labeled reporter sequence-specific primer (2 min at 95 C, 20 s at 68 C and 10 min at 72 C) and these products were digested with 5U of HpaI (New England Biolabs) for 2h at 37 C. The fragments were purified using Qiaquick PCR columns (Qiagen), analyzed on an ABI 3130xL genetic analyzer (Applied Biosystems) with peak positions identified by using a set of X-rhodamine (ROX)-labeled MapMarker1000 molecular weight standards (BioVentures). The raw capillary electrophoresis data was processed using Attagraph software (Attagene).", "values": [{"smiles": "CN(C)c1ccc(C(=C2C=CC(=[N+](C)C)C=C2)c2ccc(N(C)C)cc2)cc1", "AC50": "4.28 µM (active)"}, {"smiles": "O=C1CCC(C2CCCCC2)CC1", "outcome": "inactive", "AC50": "100 µM (active) and 154 µM (active) and 114 µM (active)"}, {"smiles": "CC[C@@H]1C[C@H](N(Cc2cc(C(F)(F)F)cc(C(F)(F)F)c2)C(C)=O)c2cc(C(F)(F)F)ccc2N1C(=O)OC(C)C", "outcome": "inactive"}, {"smiles": "Cc1occc1C(=O)Nc1ccc(C(=O)N2CCC(F)(F)/C(=C\\C(=O)N3CCC(N4CCCCC4)CC3)c3ccccc32)cc1", "AC50": "23.7 µM (active)"}, {"smiles": "CC(C)(C)c1cc(/C=C2\\SC(N)=NC2=O)cc(C(C)(C)C)c1O", "AC50": "15 µM (active)"}, {"smiles": "c1ccc2n[nH]nc2c1", "outcome": "inactive"}, {"smiles": "O=c1[nH]sc2ccccc12", "outcome": "inactive"}, {"smiles": "O=C(OCCCCCCOC(=O)c1ccccc1)c1ccccc1", "outcome": "inactive"}, {"smiles": "O=C(O)Cc1cc(I)c(Oc2ccc(O)c(I)c2)c(I)c1", "AC50": "80.5 µM (active) [middle of 4 runs]"}, {"smiles": "COc1ccc2cc(S(=O)(=O)N[C@H](CC(=O)N[C@H](Cc3ccc(CN4[C@H](C)CCC[C@@H]4C)cc3)C(=O)N(C)C(C)C)c3ccc4c(c3)OCO4)ccc2c1", "AC50": "11 µM (active)"}, {"smiles": "COc1cccc([C@H](O)C2CCN(CCc3ccc(F)cc3)CC2)c1OC", "outcome": "inactive"}, {"smiles": "O=C(O)c1ccccc1C(=O)OCc1ccccc1", "outcome": "inactive"}, {"smiles": "CCN(Cc1cccc(S(=O)(=O)O)c1)c1ccc(C(=C2C=CC(=[N+](CC)Cc3cccc(S(=O)(=O)O)c3)C=C2)c2ccccc2S(=O)(=O)[O-])cc1", "outcome": "inactive"}, {"smiles": "O=C(Nc1ccc(Cl)cc1)Nc1ccc(Cl)c(Cl)c1", "outcome": "inactive"}, {"smiles": "CCCCCc1ccc(N)cc1", "outcome": "inactive", "AC50": "46 µM (active)"}, {"smiles": "CN1C(=O)N(c2ccccc2Br)Cc2cnc(Nc3ccc4c(c3)OCC(CO)O4)nc21", "note": "(stereo not given)", "AC50": "33.2 µM (active)"}, {"smiles": "CN(C)C(=O)C1(N2CCCCC2)CCN(CC[C@@]2(c3ccc(Cl)c(Cl)c3)CN(C(=O)c3ccccc3)CCO2)CC1", "outcome": "inactive"}, {"smiles": "Cc1cc(F)ccc1-c1cc(N2CC[C@@H](O)[C@H]2CO)ncc1N(C)C(=O)C(C)(C)c1cc(C(F)(F)F)cc(C(F)(F)F)c1", "outcome": "inactive"}, {"smiles": "Clc1cc(Cl)c2c(c1)N=C1CCCCCN1C2", "outcome": "inactive"}, {"smiles": "CC1(C)NC(=O)N(c2ccc([N+](=O)[O-])c(C(F)(F)F)c2)C1=O", "outcome": "inactive"}, {"smiles": "O=c1c(-c2ccc(O)cc2)coc2cc(O)cc(O)c12", "outcome": "inactive", "AC50": "81.4 µM (active) and 137 µM (active)"}, {"smiles": "O=C1O[C@H]([C@@H](O)CO)C(O)=C1O", "outcome": "inactive"}, {"smiles": "Cc1oc2c(NC(=O)c3c(Cl)cccc3Cl)cccc2c1C(C)(C)O", "AC50": "129 µM (active)"}, {"smiles": "CC(C)(O)c1ccc(CNC(=O)c2cccnc2Oc2ccc3nonc3c2)cc1", "outcome": "inactive"}, {"smiles": "CC[C@H](NC(=O)c1cc(F)ccc1NS(=O)(=O)c1cccc2cccnc12)c1ccccc1", "outcome": "inactive"}, {"smiles": "Clc1ccccc1C(c1ccccc1)(c1ccccc1)n1ccnc1", "AC50": "15 µM (active)"}, {"smiles": "CC(C)(C)c1csc(-c2cc3cc(OCc4ccccc4CC(=O)O)ccc3o2)n1", "AC50": "43.8 µM (active)"}, {"smiles": "Cc1ncc(CO)c(CO)c1O", "outcome": "inactive"}, {"smiles": "c1ccc(C[n+]2cccc3ccccc32)cc1", "outcome": "inactive"}, {"smiles": "OC12N=C(c3ccccc3)SC1Cc1cc(Cl)ccc12", "note": "(stereo not given)", "outcome": "inactive"}, {"smiles": "CCCCCCCCOc1ccc(C(=O)c2ccccc2)c(O)c1", "outcome": "inactive"}, {"smiles": "CN1C(=O)CC[C@H]1c1cccnc1", "outcome": "inactive"}, {"smiles": "Cc1c2ccccc2c(C)c2c1ccc1ccccc12", "outcome": "inactive"}, {"smiles": "CCN(CC)C(=O)c1cc(S(=O)(=O)Cc2ccccc2)c(N2CCC(c3ccccc3)CC2)cc1N(CC)CCN(C)C", "AC50": "3.7 µM (active)"}, {"smiles": "CC/C(=C(/CC)c1ccc(O)cc1)c1ccc(O)cc1", "AC50": "15.2 µM (active) [middle of 4 runs]", "outcome": "inactive"}, {"smiles": "O=C(O)c1ccccc1-n1cc(C(=O)O)c(=O)c2cc(Nc3c(F)cc(F)cc3Cl)c(Cl)cc21", "outcome": "inactive"}]}]}
